Results published in article PMC5540273 (PLoS ONE, 2017).
Values joined by “and” are separate entries in the source; they are usually repeats but may differ in a detail not shown here. Equal values may be shown once. Read-outs that look alike come from different tables or passages of the source.

Experiments:
CSNK1A1 = conditions: concentration: 1 μM, replicates: in singlicate; n = 1
CSNK1D = conditions: n = 1
CSNK1E = conditions: n = 1
CSNK1G1 = conditions: n = 1
CSNK1G2 = conditions: concentration: 1 μM, replicates: in singlicate; n = 1
CSNK1G3 = conditions: n = 1
CSNK2A1 = conditions: n = 1
CSNK2A2 = conditions: n = 1
CTK = test system: T1, CTK; conditions: concentration: 1 μM, replicates: in singlicate; n = 1
T1 construct: gene MATK

DAPK1 = conditions: n = 1
[1] = concentration: 1 μM, replicates: in singlicate
[2] = concentration: 1 μM,replicates: in singlicate, 1 µM
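Also: KINOMEscan kinase panel screen.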

SMILES	%Inh (CSNK1A1)	%Inh (CSNK1D; [1])	%Inh (CSNK1E; [1])	%Inh (CSNK1G1; [1])	%Inh (CSNK1G2)	%Inh (CSNK1G3; [1])	%Inh (CSNK2A1; [1])	%Inh (CSNK2A2; [1])	%Inh (CTK)	%Inh (DAPK1; [1])	%Inh (CSNK1D; [2])	%Inh (CSNK1E; [2])	%Inh (CSNK1G1; [2])	%Inh (CSNK1G3; [2])	%Inh (CSNK2A1; [2])	%Inh (CSNK2A2; [2])	%Inh (DAPK1; [2])
CC1=C(C(=O)Nc2cc3cn[nH]c3cc2F)C(c2ccc(C(F)(F)F)cc2)CC(=O)N1 (stereo not drawn) [GSK429286]	0%	10%	25%	7%	0%	12%	18%	0%	0%	9%	–	–	–	–	–	–	–
Cc1cccc(-c2nc(-c3ccc(S(C)(=O)=O)cc3)sc2-c2ccnc(NCCc3ccccc3)c2)c1	0%	1%	8%	5%	1%	0%	0%	28%	0%	0%	–	–	–	–	–	–	–
Fc1cccc(COc2nnc(-c3ccc4c(c3)CCO4)o2)c1	0%	0%	0%	10%	4%	0%	42%	60%	0%	24%	–	–	–	–	–	–	–
Cl.c1ccc(-c2n[nH]cc2-c2ccnc(-c3ccc(CN4CCOCC4)cc3)c2)nc1 [GW776245]	61%	58%	37%	16%	36%	0%	0%	0%	0%	13%	–	–	–	–	–	–	–
Cc1cc(-c2ccc3c(c2)CC[C@@H](N[C@@H](C)c2ccccc2)C3)cnc1N.Cl [GW412617]	6%	35%	12%	11%	0%	8%	2%	10%	13%	10%	–	–	–	–	–	–	–
Cc1c(O)cccc1Nc1ccnc2ccc(C(F)(F)F)cc12.Cl [GW466413]	0%	0%	22%	0%	0%	0%	0%	0%	0%	0%	–	–	–	–	–	–	–
Cc1ccc(NC(=O)Nc2cc(C(C)(C)C)nn2-c2ccccc2)cc1 [GSK1014915]	0%	13%	0%	0%	0%	25%	13%	0%	18%	6%	–	–	–	–	–	–	–
O=c1cc(N2CCOCC2)nc2n(Cc3cccc(Cl)c3Cl)ccn12 [GSK2286295]	27%	26%	41%	10%	0%	41%	2%	5%	0%	8%	–	–	–	–	–	–	–
COc1cc2nccc(Nc3ccc(NC(=O)c4ccc(C)cc4)c(O)c3)c2cc1OC.Cl [GW440132]	0%	2%	45%	0%	0%	30%	0%	0%	0%	0%	–	–	–	–	–	–	–
Cc1ccccc1-n1cnc2c(N)ncnc21 [SKF-97510]	0%	5%	11%	0%	0%	0%	0%	0%	0%	94.8%	–	–	–	–	–	–	–
Cn1ccc2ncnc(Oc3ccc(NC(=O)Nc4ccccc4)cc3)c21	4%	13%	5%	0%	11%	0%	14%	0%	0%	11%	–	–	–	–	–	–	–
CCCc1ccc(S(=O)(=O)NC2CCN(c3ccnc(Nc4ccc(F)cc4)n3)C2)cc1 (stereo not drawn) [GSK1379715]	0%	0%	25%	2%	0%	2%	0%	0%	0%	0%	–	–	–	–	–	–	–
Cc1csc(-c2nc(Nc3ccncc3)c3ccccc3n2)n1 [GW869640]	28%	46%	41%	0%	9%	0%	28%	26%	36%	22%	–	–	–	–	–	–	–
Fc1cc(Cl)ccc1Nc1ccnc2cc(-c3ccc(CN4CCCCC4)o3)ccc12 [GW560116]	0%	7%	46%	11%	0%	23%	0%	94.6%	0%	1%	–	–	–	–	–	–	–
CS(=O)(=O)c1ccc(-c2c(-c3ncn[nH]3)sc(N3CCOCC3)c2C#N)cc1	48%	0%	4%	1%	0%	0%	0%	24%	26%	5%	–	–	–	–	–	–	–
O=C(Nc1ccc2c(c1)OCO2)NC1CCN(c2ccnc(Nc3ccc(F)cc3)n2)C1 (stereo not drawn) [GSK1379724]	0%	21%	0%	0%	0%	8%	0%	0%	0%	0%	–	–	–	–	–	–	–
CSc1nn2c(=O)cc(N3CCOCC3)nc2n1Cc1cccc(C(F)(F)F)c1C [GSK2363608]	0%	–	–	–	0%	–	–	–	0%	–	27% and 8%	25% and 19%	100% and 4%	41% and 20%	7% and 0%	7% and 0%	3% and 0%
Cc1cccc(-c2cc(Nc3ccncc3)c3ccccc3n2)n1 [GSK223675]	0%	14%	50%	10%	0%	17%	7%	2%	0%	18%	–	–	–	–	–	–	–
